This is part of a sample that, as a whole, favours compounds with a hit. Of some 83,000 tested, about 20% had one in any assay.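 Note: values are percent growth. 100 is the growth of untreated cells, values between 100 and 0 indicate rising inhibition; between -100 and 0 indicates cell death.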 The source made the active and inactive calls. Rule for the calls: active = growth percent below 10; inactive = the rest.
Key:
Assay in all cases: NCI-60 one-dose screen, 48 h (100 = growth as untreated, 0 = no growth, -100 = all killed)
Conditions in all cases: 10 µM unless noted
HCT-15 colon = system: HCT-15 colon
HT29 colon = system: HT29 colon
SNB-75 CNS = system: SNB-75 CNS
U251 CNS = system: U251 CNS
PC-3 prostate = system: PC-3 prostate
UACC-62 melanoma = system: UACC-62 melanoma
LOX IMVI melanoma = system: LOX IMVI melanoma
SK-MEL-28 melanoma = system: SK-MEL-28 melanoma
SN12C renal = system: SN12C renal
ACHN renal = system: ACHN renal
CAKI-1 renal = system: CAKI-1 renal
A498 renal = system: A498 renal
CCRF-CEM leukemia = system: CCRF-CEM leukemia
MOLT-4 leukemia = system: MOLT-4 leukemia
SK-MEL-5 melanoma = system: SK-MEL-5 melanoma
UO-31 renal = system: UO-31 renal
SNB-19 CNS = system: SNB-19 CNS
TK-10 renal = system: TK-10 renal
SK-MEL-2 melanoma = system: SK-MEL-2 melanoma
EKVX NSCLC = system: EKVX NSCLC

Measured: growth

CNc1ccc(Br)cc1-c1n[nH]c(=O)[nH]c1=O
inactive: HCT-15 colon 102% | HT29 colon 112% | SNB-75 CNS 77.4% | U251 CNS 96.2% | PC-3 prostate 99.5% | UACC-62 melanoma 105% | LOX IMVI melanoma 98.6% | SK-MEL-28 melanoma 107% | SN12C renal 108% | ACHN renal 94.6% | CAKI-1 renal 76% | A498 renal 89.7% | CCRF-CEM leukemia 102% | MOLT-4 leukemia 99.5%

CC(C)(C)[Si](C)(C)OC1[C@@H](COC(N)=O)O[C@@H](n2cnc3c(N)ncnc32)[C@H]1O[Si](C)(C)C(C)(C)C (some centres not stated)
inactive: HCT-15 colon 88% | HT29 colon 93.6% | SNB-75 CNS 99.4% | U251 CNS 82.7% | PC-3 prostate 18.4% | SK-MEL-5 melanoma 96.9% | UACC-62 melanoma 85.5% | LOX IMVI melanoma 98.2% | SK-MEL-28 melanoma 98.3% | SN12C renal 102% | UO-31 renal 51.9% | ACHN renal 89.1% | CAKI-1 renal 91.9% | A498 renal 106% | CCRF-CEM leukemia 50.3%
active: MOLT-4 leukemia -40.1%

Cc1ccc(N=c2nc3sc4c(C)ccc(C)c4n3c(N)c2C#N)cc1
inactive: HCT-15 colon 104% | HT29 colon 104% | SNB-75 CNS 92.1% | U251 CNS 96.1% | PC-3 prostate 88% | UACC-62 melanoma 77.9% | LOX IMVI melanoma 99.4% | SK-MEL-28 melanoma 105% | SN12C renal 108% | UO-31 renal 89.6% | ACHN renal 103% | CAKI-1 renal 88.4% | A498 renal 110% | CCRF-CEM leukemia 85% | MOLT-4 leukemia 93.6%

CCOC(=O)c1sc(NC(=O)CN2CCC(Cc3ccccc3)CC2)nc1C
inactive: HCT-15 colon 92.9% | HT29 colon 79.8% | SNB-75 CNS 109% | SNB-19 CNS 104% | PC-3 prostate 93.1% | UACC-62 melanoma 114% | LOX IMVI melanoma 96.7% | SK-MEL-28 melanoma 110% | SN12C renal 106% | UO-31 renal 80.4% | TK-10 renal 106% | ACHN renal 107% | CAKI-1 renal 99.4% | A498 renal 100% | CCRF-CEM leukemia 94.1% | MOLT-4 leukemia 84.3%

O=c1[nH]c(-c2ccccn2)nc2sc3c(c12)CCCCCC3
inactive: HCT-15 colon 27.9% | HT29 colon 49% | SNB-75 CNS 64.8% | U251 CNS 22.5% | PC-3 prostate 41.1% | UACC-62 melanoma 45.6% | LOX IMVI melanoma 29.7% | SK-MEL-28 melanoma 40.1% | SN12C renal 50.5% | UO-31 renal 31.8% | ACHN renal 37.5% | CAKI-1 renal 28.1% | A498 renal 36.7% | CCRF-CEM leukemia 32.6% | MOLT-4 leukemia 18.8%

CC(C)(C)[Si](C)(C)OC1[C@@H](COC(=O)NC(=O)CCl)O[C@@H](n2cnc3c(N)ncnc32)[C@H]1O[Si](C)(C)C(C)(C)C (some centres not stated)
active: PC-3 prostate -59.9% | LOX IMVI melanoma -94% | SN12C renal -47.5% | CCRF-CEM leukemia -48.6% | MOLT-4 leukemia -54.7%
inactive: HCT-15 colon 11.8% | HT29 colon 32.3% | SNB-75 CNS 101% | U251 CNS 53.2% | SK-MEL-5 melanoma 61.4% | UACC-62 melanoma 75.2% | SK-MEL-28 melanoma 71.8% | UO-31 renal 20% | ACHN renal 61.4% | CAKI-1 renal 19.3% | A498 renal 105%

COc1ccccc1-n1c(SCc2cc(OC)c(OC)c(OC)c2)nc2ccc(Cl)cc2c1=O
inactive: HCT-15 colon 27.8% | U251 CNS 25.6% | PC-3 prostate 19.6% | SK-MEL-5 melanoma 27.7% | UACC-62 melanoma 34.3% | LOX IMVI melanoma 33.2% | SK-MEL-28 melanoma 49.4% | SN12C renal 70.3% | UO-31 renal 42.6% | ACHN renal 44.2% | CAKI-1 renal 42.6% | MOLT-4 leukemia 15.4%
active: HT29 colon 7.69% | SNB-75 CNS -4.26% | A498 renal 5.01% | CCRF-CEM leukemia 2.88%

CN1CCc2c(c3ccccc3c3ccccc23)C1
inactive: HCT-15 colon 31.3% | HT29 colon 37.7% | SNB-75 CNS 66.1% | SNB-19 CNS 66.2% | PC-3 prostate 64% | UACC-62 melanoma 61.3% | SK-MEL-28 melanoma 87.4% | SN12C renal 42.7% | UO-31 renal 42.2% | TK-10 renal 60.9% | ACHN renal 25.7% | CAKI-1 renal 56.1% | A498 renal 62.9%
active: CCRF-CEM leukemia -38.4% | MOLT-4 leukemia 6.11%

O=[N+]([O-])c1cc2c(cc1Br)-c1ccccc1C2
inactive: HCT-15 colon 45.3% | HT29 colon 95.9% | SNB-75 CNS 86.5% | U251 CNS 98.5% | PC-3 prostate 91.8% | UACC-62 melanoma 82% | LOX IMVI melanoma 88.8% | SK-MEL-28 melanoma 98.4% | SK-MEL-2 melanoma 101% | EKVX NSCLC 77.6% | SN12C renal 85.1% | UO-31 renal 70.5% | TK-10 renal 126% | ACHN renal 94.2% | CAKI-1 renal 76.4% | A498 renal 95.1% | CCRF-CEM leukemia 70.9% | MOLT-4 leukemia 88.8%

CC(C)(C)[Si](C)(C)OC1[C@@H](CNC(=O)NC(=O)CCl)O[C@@H](n2cnc3c(N)ncnc32)[C@H]1O[Si](C)(C)C(C)(C)C (some centres not stated)
inactive: SNB-75 CNS 50% | SK-MEL-5 melanoma 90.6%
active: HCT-15 colon -72.8% | HT29 colon -74.7% | U251 CNS -81% | PC-3 prostate -83% | UACC-62 melanoma -75% | LOX IMVI melanoma -91.3% | SK-MEL-28 melanoma -14.4% | SN12C renal -81.9% | UO-31 renal -96.8% | ACHN renal -95.8% | CAKI-1 renal -64.8% | A498 renal -12.9% | CCRF-CEM leukemia -46.5% | MOLT-4 leukemia -53.5%

Clc1cccc(Cl)c1Nc1ccc2nnc(-c3ccncc3)n2n1
inactive: HT29 colon 106% | SNB-75 CNS 99.4% | SNB-19 CNS 101% | U251 CNS 103% | PC-3 prostate 101% | SK-MEL-5 melanoma 100% | UACC-62 melanoma 106% | LOX IMVI melanoma 93.2% | SK-MEL-28 melanoma 105% | SK-MEL-2 melanoma 104% | SN12C renal 95.9% | TK-10 renal 102% | ACHN renal 105% | CAKI-1 renal 89.2% | A498 renal 90.5% | CCRF-CEM leukemia 80.7% | MOLT-4 leukemia 96.1%

O=C(COc1ccc(/C=C2\CSc3ccccc3C2=O)cc1)c1ccc(Cl)cc1
inactive: HT29 colon 121% | SNB-75 CNS 108% | SNB-19 CNS 92.3% | U251 CNS 104% | SK-MEL-5 melanoma 116% | UACC-62 melanoma 83% | LOX IMVI melanoma 95% | SK-MEL-28 melanoma 124% | SK-MEL-2 melanoma 95.1% | EKVX NSCLC 122% | SN12C renal 103% | TK-10 renal 113% | ACHN renal 99% | CAKI-1 renal 96.5% | A498 renal 105% | CCRF-CEM leukemia 93.9%

Oc1ccccc1/C=N/Nc1nc2ccccc2s1
inactive: HT29 colon 105% | SNB-75 CNS 45.6% | SNB-19 CNS 51.4% | U251 CNS 45.3% | PC-3 prostate 34.6% | SK-MEL-5 melanoma 48.8% | LOX IMVI melanoma 37.2% | SK-MEL-28 melanoma 83.3% | EKVX NSCLC 61.9% | SN12C renal 48.8% | UO-31 renal 19.7% | TK-10 renal 95.1% | ACHN renal 43.1% | A498 renal 78.3% | MOLT-4 leukemia 41.2%
active: CAKI-1 renal 7.12%

Cc1cc(=O)[nH]n1-c1cc(Cl)ccc1N
inactive: HT29 colon 102% | SNB-75 CNS 88.4% | SNB-19 CNS 112% | U251 CNS 108% | PC-3 prostate 106% | SK-MEL-5 melanoma 112% | LOX IMVI melanoma 94.7% | SK-MEL-28 melanoma 115% | EKVX NSCLC 117% | SN12C renal 110% | UO-31 renal 89.3% | TK-10 renal 98.1% | ACHN renal 100% | A498 renal 120% | MOLT-4 leukemia 112%

COc1ccc(C(=O)COc2cccc(/C=C3\CSc4ccc(C)cc4C3=O)c2)cc1
active: CCRF-CEM leukemia -9.38% | MOLT-4 leukemia -7.35%
inactive: HT29 colon 101% | SNB-75 CNS 95% | SNB-19 CNS 97% | U251 CNS 97% | SK-MEL-5 melanoma 88.2% | UACC-62 melanoma 75.2% | LOX IMVI melanoma 74.2% | SK-MEL-28 melanoma 120% | SK-MEL-2 melanoma 79.5% | EKVX NSCLC 106% | SN12C renal 91.7% | UO-31 renal 78.5% | TK-10 renal 101% | ACHN renal 101% | CAKI-1 renal 91.6% | A498 renal 112%

O=c1onc(-c2ccccc2)c2ccccc12
inactive: HT29 colon 109% | SNB-75 CNS 109% | SNB-19 CNS 104% | U251 CNS 98.7% | PC-3 prostate 102% | SK-MEL-5 melanoma 103% | UACC-62 melanoma 103% | LOX IMVI melanoma 97.5% | SK-MEL-28 melanoma 103% | SK-MEL-2 melanoma 118% | EKVX NSCLC 121% | SN12C renal 101% | UO-31 renal 97.8% | TK-10 renal 114% | ACHN renal 112% | CAKI-1 renal 98.5% | A498 renal 83.1% | MOLT-4 leukemia 98.9%
